This note sets out measurements from PubChem BioAssay.

Assay [1] concerns Human papillomavirus type 1a protein E7 (residues 44-93). The assay is described as follows: small molecules binding HPV E7 44-93 – biochemical, small-molecule microarray, residues 44-93, 635 nm fluorescence, primary screen (AID 1108).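 Note: E7 fragment applied at 1 µg/mL in TBST for 1 h at 4 C; score combines spot fluorescence with its signal to noise ratio.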 The following applies: fluorescence 635 nm, higher = more signal.
The nature of assay [2]: hepatitis C replication reporter changes, two-sided – Huh7 cells, luciferase reporter, HCV replication inhibitor project, primary screen (AID 1109).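 Note: huh7 hepatoma cells harbouring a luciferase neomycin HCV replicon reporter; luciferase luminescence as measure of HCV replicon replication; test concentration not given here.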 Particulars: Huh7 HCV replicon luciferase reporter, 48 h; higher = more signal. (In general: Reporter assays use an easily measured gene product as a stand-in for the process of interest.)
For assay [3], the target named is Left-right determination factor 2 (Homo sapiens) (UniProt O00292). Put plainly: small molecules binding LEFTY2 protein – biochemical, small-molecule microarray, 635 nm fluorescence scan, primary screen (AID 1110). The following applies: higher = more signal.
Sequence of Left-right determination factor 2 (Homo sapiens) (O00292 whole entry, looked up): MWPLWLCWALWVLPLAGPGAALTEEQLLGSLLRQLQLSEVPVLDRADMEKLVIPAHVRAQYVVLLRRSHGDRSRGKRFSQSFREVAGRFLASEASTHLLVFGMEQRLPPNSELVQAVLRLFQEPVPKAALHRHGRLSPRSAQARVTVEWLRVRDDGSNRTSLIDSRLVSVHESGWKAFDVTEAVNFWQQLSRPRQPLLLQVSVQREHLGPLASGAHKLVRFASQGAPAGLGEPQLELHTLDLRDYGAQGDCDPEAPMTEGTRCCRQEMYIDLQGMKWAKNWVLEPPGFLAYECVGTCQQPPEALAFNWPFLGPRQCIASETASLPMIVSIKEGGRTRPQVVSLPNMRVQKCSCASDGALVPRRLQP
For assay [4], the target named is Calmodulin-1 (Homo sapiens) (UniProt P0DP23). The assay is described as follows: small molecules binding calmodulin-1 with EGTA – biochemical, small-molecule microarray, Cy5-labelled CALM1, profiling panel (AID 1111).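 Note: labelled calmodulin applied in Tris saline Tween buffer holding calcium plus EGTA and DTT.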 Particulars: Cy5-CALM1 binding fluorescence, higher = more signal.
Assay [5] shares this target. The assay is described as follows: small molecules binding Ca-loaded calmodulin-1 – biochemical, small-molecule microarray, Cy5-labelled CALM1, plus calcium, artefact control for SMM control-protein annotation, profiling panel (AID 1112).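 Note: score merges spot fluorescence with signal to noise from triplicate slides.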 Particulars: Cy5-CALM1 binding fluorescence, higher = more signal.
Assay [6] in a line: probe aWnt5a binding to arrayed compounds – biochemical, biotinylated probe, 635/667 nm fluorescence, primary screen (AID 1113).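 Note: score merges 667 nm fluorescence intensity with signal-to-noise per printed feature.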 Particulars: small-molecule microarray, higher = more signal.
Assay [7] can be described thus: probe aShh binding to arrayed compounds – biochemical, biotinylated probe, 635/667 nm fluorescence, primary screen (AID 1114).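 Note: probe is biotin-labelled aShh protein from a stem cell growth factor screen; measures binding of labelled protein to compounds printed on the slide; score merges feature fluorescence at 667 nm with signal-to-noise.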 The following applies: small-molecule microarray, higher = more signal.
A short description of assay [8]: probe aNog binding to arrayed compounds – biochemical, biotinylated probe, 635/667 nm fluorescence, primary screen (AID 1115).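 Note: probe is biotinylated aNog protein used at 0.15 µg/mL for 1 h at 4 C; z-score combines 667 nm fluorescence of each spot with its signal to noise.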 Particulars: small-molecule microarray, higher = more signal.
Assay [9] deals with Torsin-1A-interacting protein 1 (Homo sapiens) (UniProt Q5JTV8). Put plainly: compound microarray binding of lysate hLAP1 – cell lysate, small-molecule microarray, COS7 lysate, 635/667 nm fluorescence, primary screen (AID 1116). Particulars: 635 nm fluorescence, higher = more signal.
Sequence of Torsin-1A-interacting protein 1 (Homo sapiens) (Q5JTV8 whole entry, looked up): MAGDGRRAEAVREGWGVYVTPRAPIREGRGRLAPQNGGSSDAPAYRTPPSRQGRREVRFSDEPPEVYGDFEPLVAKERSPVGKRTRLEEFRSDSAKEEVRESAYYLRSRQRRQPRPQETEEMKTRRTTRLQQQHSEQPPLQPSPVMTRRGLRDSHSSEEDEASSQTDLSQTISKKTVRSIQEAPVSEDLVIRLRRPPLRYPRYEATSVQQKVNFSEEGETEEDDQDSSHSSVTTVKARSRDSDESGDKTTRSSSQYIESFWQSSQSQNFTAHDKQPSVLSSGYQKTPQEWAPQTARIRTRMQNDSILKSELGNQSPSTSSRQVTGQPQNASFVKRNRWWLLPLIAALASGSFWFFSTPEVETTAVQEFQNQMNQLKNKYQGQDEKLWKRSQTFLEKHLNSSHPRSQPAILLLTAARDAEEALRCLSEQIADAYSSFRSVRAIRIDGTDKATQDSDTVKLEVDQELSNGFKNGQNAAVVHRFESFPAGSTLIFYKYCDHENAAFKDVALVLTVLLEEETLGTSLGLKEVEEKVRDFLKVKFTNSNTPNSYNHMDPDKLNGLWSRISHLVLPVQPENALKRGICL
Assay [10] has as its target Alpha-bungarotoxin (Bungarus multicinctus) (UniProt P60615). The assay is described as follows: compounds binding labelled alpha-BTX control protein – biochemical, small-molecule microarray, Alexa647 label, 635/667 nm fluorescence, artefact control for SMM control protein annotation, profiling panel (AID 1117). Particulars: alpha-BTX-A647 binding fluorescence, higher = more signal.

A further assay deals with Albumin (Bos taurus) (UniProt P02769). The assay is described as follows: compounds binding labelled BSA control protein – biochemical, small-molecule microarray, Alexa647 label, 635/667 nm fluorescence, artefact control for SMM control protein annotation, profiling panel (AID 1118).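 Note: score merges 667 nm emission intensity and signal-to-noise per printed compound spot.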 The following applies: BSA-A647 binding, fluorescence 635 nm, higher = more signal.
Sequence of Albumin (Bos taurus) (P02769 whole entry, looked up): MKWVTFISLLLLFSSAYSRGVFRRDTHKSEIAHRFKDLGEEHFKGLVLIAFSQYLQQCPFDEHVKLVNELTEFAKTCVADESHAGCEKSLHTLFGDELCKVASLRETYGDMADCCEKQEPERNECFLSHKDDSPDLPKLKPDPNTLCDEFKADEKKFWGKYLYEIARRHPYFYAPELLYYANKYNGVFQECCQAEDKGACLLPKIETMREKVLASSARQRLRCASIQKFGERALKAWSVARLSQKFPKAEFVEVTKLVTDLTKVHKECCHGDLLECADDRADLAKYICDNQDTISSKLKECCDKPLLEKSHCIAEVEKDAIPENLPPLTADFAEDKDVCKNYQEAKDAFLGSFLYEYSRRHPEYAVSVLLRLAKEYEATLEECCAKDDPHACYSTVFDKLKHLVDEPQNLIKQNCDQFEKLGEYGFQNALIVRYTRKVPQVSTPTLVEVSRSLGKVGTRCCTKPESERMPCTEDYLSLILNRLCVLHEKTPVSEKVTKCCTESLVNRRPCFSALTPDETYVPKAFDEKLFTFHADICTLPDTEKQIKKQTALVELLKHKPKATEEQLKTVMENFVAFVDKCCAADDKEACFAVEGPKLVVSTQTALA
Assay [11] in a line: probe aXIP binding to arrayed compounds – biochemical, NeuroSMM set, 635/667 nm fluorescence, primary screen (AID 1119).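 Note: probe is the protein aXip251-270 applied at 1 µg/mL to compound-printed slides; binding of probe to printed compounds measured as 667 nm fluorescence plus signal to noise.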 The following applies: small-molecule microarray, higher = more signal, called active from +8 up or from −8 down.
Assay [12] can be described thus: probe aNOTCH3 binding on compound microarray – biochemical, small-molecule microarray, 635/667 nm fluorescence, primary screen (AID 1120).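 Note: probe is a biotin-tagged antibody raised against NOTCH3 rather than NOTCH3 protein; score merges spot fluorescence near 667 nm with spot signal to noise.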 Particulars: higher = more signal.
Assay [13] in a line: probe aNOTCH2 binding on compound microarray – biochemical, small-molecule microarray, 635/667 nm fluorescence, primary screen (AID 1121).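 Note: score merges feature fluorescence read at 667 nm with its signal to noise.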 Particulars: higher = more signal.
In assay [14] the target is Carbonic anhydrase 2 (Homo sapiens) (UniProt P00918). The assay is described as follows: compounds binding carbonic anhydrase 2 – biochemical, small-molecule microarray, Alexa647-labelled CAII, profiling panel (AID 1122). Particulars: CAII-A647 binding fluorescence, higher = more signal.
Assay [15] in a line: COS7 lysate on small-molecule microarray, probe aHis, 635 nm (AID 1123).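 Note: z-score combines 667nm fluorescence intensity with signal-to-noise per printed compound spot.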 The following applies: COS7 cell lysate, fluorescence, higher = more signal.
Assay [16] can be described thus: probe aLAP1 signal on lysate-treated microarray – cell lysate, small-molecule microarray, COS7 lysate, primary screen (AID 1124).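 Note: lysate comes from COS7 cells expressing LAP1 and is applied at 0.3 µg/mL; score merges spot fluorescence near 667 nm with signal-to-noise over triplicate slides.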 Particulars: probe aLAP1, fluorescence, higher = more signal.
The test system of a further assay is Sam68 (KHDRBS1). Put plainly: compounds binding KHDRBS1 protein – biochemical, small-molecule microarray, 635 nm fluorescence, primary screen (AID 1125).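 Note: score merges 667 nm channel intensity with signal to noise over triplicate slides.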 Particulars: higher = more signal.
Assay [17] has as its system Chordin-like protein 2 (CHRDL2). Put plainly: compounds binding chordin-like 2 – biochemical, small-molecule microarray, 635 nm fluorescence, primary screen (AID 1126).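 Note: printed compound slides probed with Chrdl2 protein at 4 µg/mL for 1 h at 4 C; score merges 667 nm emission intensity with signal to noise over three replicate slides.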 The following applies: fluorescence 635 nm, higher = more signal.
In assay [18] the target is Concanavalin-A (Canavalia ensiformis) (UniProt P02866). Put plainly: compounds binding concanavalin A lectin – biochemical, small-molecule microarray, Alexa647 label, 635 nm, artefact control for SMM control protein annotation, primary screen (AID 1127).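 Note: z combines 667 nm emission intensity with signal-to-noise across three replicate slides.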 Particulars: ConA-A647 binding fluorescence, higher = more signal.
Sequence of Concanavalin-A (Canavalia ensiformis) (P02866 whole entry, looked up): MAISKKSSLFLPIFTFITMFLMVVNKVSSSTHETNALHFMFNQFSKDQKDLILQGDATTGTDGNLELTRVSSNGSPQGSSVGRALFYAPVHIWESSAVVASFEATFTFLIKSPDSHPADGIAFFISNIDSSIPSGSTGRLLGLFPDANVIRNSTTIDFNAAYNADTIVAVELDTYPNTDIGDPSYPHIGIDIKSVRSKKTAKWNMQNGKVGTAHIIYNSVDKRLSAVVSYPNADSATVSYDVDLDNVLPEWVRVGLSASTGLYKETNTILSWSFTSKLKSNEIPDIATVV

Calls of active or inactive are those of the source.

Sequence of Alpha-bungarotoxin (Bungarus multicinctus) (P60615 whole entry, looked up): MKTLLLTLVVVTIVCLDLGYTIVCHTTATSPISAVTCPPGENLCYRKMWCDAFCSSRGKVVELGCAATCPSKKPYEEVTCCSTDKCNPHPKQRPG

`CCOC(=O)C[C@H]1[C@H](OC(=O)Cc2ccc3c(c2)OCO3)[C@@H](NC(=O)c2ccccc2)c2cc(OCCCO)ccc2N1C(=O)c1ccc2ccccc2n1`: the composite z-score in assay [1] was 0.594; in [3] it was 0.11; in assay [4], 0.481; in assay [5], -0.455; in [6], -0.152; in [7] it was 0.172. The composite z-score in assay [8] was -0.0675; in [9] it was 0.761; in assay [10] it was -0.055; with Albumin (Bos taurus) it was 0.645; in [12] it was -0.226; in [13], -0.147. Further, the composite z-score is 0.08 in assay [14]; 0.526 in assay [15]; -0.145 in assay [16]; 0.679 in the assay with Sam68 (KHDRBS1); 0.127 in assay [17]; 1.1 in assay [18]. This molecule showed a z-score in [2] of 0.173. The composite Z-score in [11] was 0.375 (inactive).

For `CC(C)C[C@@H]1NC(=O)[C@@]23C(=O)N[C@@H](Cc4ccccc4)C2[C@H](C)[C@@]2(C)O[C@H]2C3/C=C/C/C=C\CNC(=O)[C@@H]2CCCN2C1=O` (stereo not given in full), the composite z-score in assay [1] was -0.282; in [3], 0.283; in assay [4], -0.749; in assay [5], -0.721; in assay [6], -0.124; in assay [7] it was -0.138. Further, the composite z-score in assay [8] was -0.219; in assay [9], -0.22; in assay [10], -0.442; in the assay with Albumin (Bos taurus), 0.777; in assay [12] it was -0.0026; in assay [13], -0.129. Also, the composite z-score in [14] was 0.391; in assay [15] it was -0.351; in [16], 0.339; with Sam68 (KHDRBS1), -0.747; in assay [17], 0.698; in [18] it was -0.838. Further, the z-score in assay [2] was -0.972. The composite Z-score in assay [11] is 0.572 (inactive).

As for `O=C1O[C@H](c2ccccc2)[C@H](c2ccccc2)N2[C@H]1[C@@H](C(=O)NC[C@H](O)c1ccccc1)[C@]1(C(=O)Nc3ccccc31)[C@H]2c1ccccc1OCCO`, the composite z-score was 1.4 in assay [1]; -0.11 in [3]; 1.31 in assay [4]; 0.376 in assay [5]; -0.027 in [6]; 1.47 in [7]. Moreover, the composite z-score was 2.84 in assay [8]; 1.41 in assay [9]; 2.46 in [10]; 0.426 with Albumin (Bos taurus); -0.171 in [12]; -0.138 in [13]. For the same molecule, the composite z-score stood at 0.613 in assay [14]; 1.84 in assay [15]; 0.571 in assay [16]; 0.772 with Sam68 (KHDRBS1); 0.0939 in [17]; 1.02 in assay [18]. For the same molecule, the z-score in assay [2] was -3.34. Moreover, the composite Z-score in assay [11] is 0.16 (inactive).

On to `CC1(C)[C@@H]2CC(C(O)C3C=CC4C(=O)N(c5ccccc5)C(=O)C4N3Nc3ccccc3F)=C[C@@H]1C2` (stereo not given in full), for which the composite z-score is 1.4 in assay [1]; 0.501 in assay [3]; 1.18 in assay [4]; -0.229 in assay [5]; 0.164 in assay [6]; 0.0639 in assay [7]. Further, the composite z-score is -0.256 in assay [8]; 1.34 in assay [9]; 1.12 in assay [10]; 0.844 in the assay with Albumin (Bos taurus); 0.272 in assay [12]; -0.229 in assay [13]. Further, the composite z-score was determined as 0.571 in assay [14]; 2.66 in [15]; 0.405 in assay [16]; 1.29 in the assay on Sam68 (KHDRBS1); 0.0364 in assay [17]; 1.09 in [18]. In [2], the z-score was -3.15. In addition, the composite Z-score in assay [11] is 0.0252 (inactive).

On to `C=C[C@H](C)[C@H](OC(=O)Nc1ccc(SC)cc1)c1ccc(O)c2ccccc12`, for which the composite z-score in assay [1] was -1.97; in assay [3], -0.256; in assay [4] it was -0.413; in assay [5] it was 0.273; in assay [6] it was -0.325; in assay [7] it was 0.0952. In addition, the composite z-score is -0.383 in assay [8]; -0.0193 in assay [9]; -0.385 in assay [10]; 0.801 with Albumin (Bos taurus); -0.311 in assay [12]; -0.192 in assay [13]. Moreover, the composite z-score in assay [14] is 0.736; in assay [15] it was 0.518; in [16] it was -0.0167; in the assay on Sam68 (KHDRBS1), -0.581; in assay [17], -0.0707; in assay [18], -0.252. The z-score in [2] is -0.766. In addition, the composite Z-score in [11] was -0.53 (inactive).

`CCOc1cc(C(O)C2C=CC3C(=O)NC(=O)C3N2Nc2ccccn2)ccc1O` (stereo not given): the composite z-score was -0.357 in assay [1]; 0.205 in assay [3]; 0.384 in [4]; -0.108 in assay [5]; -0.198 in assay [6]; -0.117 in assay [7]. In addition, the composite z-score was 0.0258 in [8]; 0.229 in assay [9]; 0.297 in [10]; 0.409 with Albumin (Bos taurus); -0.0663 in [12]; 0.0065 in assay [13]. Further, the composite z-score is 0.121 in assay [14]; -0.086 in assay [15]; 0.241 in assay [16]; -0.352 in the assay on Sam68 (KHDRBS1); 0.143 in assay [17]; 0.0306 in [18]. Also, the z-score in assay [2] is 0.294. Also, the composite Z-score in assay [11] was 0.057 (inactive).
